Measured values taken from the supplement of paper PMC10849652.
About 7,900 targets were measured; listed, in parts, are those with a hit and a random draw of the rest. About 0.6% of all pairs of compound and target were hits. Unmarked numbers belong to inactive results.

Legend:
Test in all cases: log2 fold change, soluble protein after heating vs DMSO (PISA); higher = thermal stabilisation; K562 cells, 10 uM, 30 min; active = over 0.2 and 3.5 SD of the protein, either way, in both replicates (recomputed)
[1] = compound: C1COCCN1CCN2C3=CC=CC=C3N=C2NC(=O)C4=CC(=CC=C4)[N+](=O)[O-] [IRAK-1-4 Inhibitor I]
Method in brief: (§1)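 K562 cells at 2×10^6 cells/mL were treated for 30 min with 10 μM compound, and aliquots were heated for 3 min over 48°C-58°C before pooling. Extraction used PBS with 0.5% NP-40 at 4°C, and soluble protein was the supernatant after 21,000xg for 90 min, measured by TMTpro 16plex LC-MS/MS with channel sums equalised. Thermal stability values, relative to control samples and from duplicates, are log2 fold changes.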

[2] = compound: C=CC(=O)N1CCC[C@@H](n2nc(-c3ccc(Oc4ccccc4)cc3)c3c(N)ncnc32)C1 [ibrutinib]
Method in brief: as §1

[3] = compound: CC(=O)c1cnc2ccc(-c3cc(Cl)c(O)c(Cl)c3)nc2c1N[C@H]1CC[C@H](CN(C)C)CC1
Method in brief: as §1

[4] = compound: CC(C)(C)Cn1c(N)nc2ccc(-c3[nH]c(C(C)(C)C)nc3-c3ccc(F)cc3)nc21 [ralimetinib]
Method in brief: as §1

[5] = compound: CC(C)(O)CC(=O)NCCn1ccc2ncnc(Nc3ccc(Oc4cccc(C(F)(F)F)c4)c(Cl)c3)c21
Method in brief: as §1

[6] = compound: CC(C)C1=C2N=C(C=C(N2N=C1)NCC3=CC=CC=C3)NCCCCCCN
Method in brief: as §1

[7] = compound: CC(C)C[C@@H](C=O)NC(=O)[C@H](CC(C)C)NC(=O)[C@H](CC(C)C)NC(=O)OCc1ccccc1
Method in brief: as §1

[8] = compound: CC(C)N(C[C@H]1O[C@@H](n2cnc3c(N)ncnc32)[C@H](O)[C@@H]1O)[C@H]1C[C@@H](CCc2nc3cc(C(C)(C)C)ccc3[nH]2)C1 [pinometostat]
Method in brief: as §1

[9] = compound: CC1=C(C(CC(=O)N1)C2=CC=C(C=C2)C(F)(F)F)C(=O)NC3=C(C=C4C(=C3)C=NN4)F
Method in brief: as §1

[10] = compound: CC1=C(C2=C(C=C1)C(=O)C3=CC=CC=C3N2CCCN)C
Method in brief: as §1

Sequence of UniProt Q9Y5Y5 (Q9Y5Y5 whole entry, looked up): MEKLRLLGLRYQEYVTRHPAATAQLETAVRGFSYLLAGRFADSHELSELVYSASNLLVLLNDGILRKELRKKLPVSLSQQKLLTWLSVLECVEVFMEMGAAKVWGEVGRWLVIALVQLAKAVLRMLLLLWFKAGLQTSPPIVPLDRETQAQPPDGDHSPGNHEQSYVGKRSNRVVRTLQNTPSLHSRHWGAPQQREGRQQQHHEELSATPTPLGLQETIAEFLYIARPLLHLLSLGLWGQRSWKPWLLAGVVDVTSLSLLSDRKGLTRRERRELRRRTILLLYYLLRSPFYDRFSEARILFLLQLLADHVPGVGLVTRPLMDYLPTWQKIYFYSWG
Sequence of UniProt Q15185 (Q15185 whole entry, looked up): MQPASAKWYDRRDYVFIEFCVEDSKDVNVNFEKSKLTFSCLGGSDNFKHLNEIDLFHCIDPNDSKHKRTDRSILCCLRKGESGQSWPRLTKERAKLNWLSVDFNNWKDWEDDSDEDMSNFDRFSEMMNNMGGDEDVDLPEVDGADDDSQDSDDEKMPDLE
Sequence of UniProt Q8NAV1 (Q8NAV1 whole entry, looked up): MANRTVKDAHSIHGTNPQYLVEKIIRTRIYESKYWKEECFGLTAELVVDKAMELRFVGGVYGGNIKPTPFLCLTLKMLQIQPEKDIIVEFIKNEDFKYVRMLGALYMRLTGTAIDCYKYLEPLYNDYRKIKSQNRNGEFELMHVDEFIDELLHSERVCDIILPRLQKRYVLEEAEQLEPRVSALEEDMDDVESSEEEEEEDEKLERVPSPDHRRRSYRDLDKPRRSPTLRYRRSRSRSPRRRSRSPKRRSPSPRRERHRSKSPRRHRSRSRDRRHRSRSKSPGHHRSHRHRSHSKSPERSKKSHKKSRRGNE
Sequence of UniProt O15067 (O15067 whole entry, looked up): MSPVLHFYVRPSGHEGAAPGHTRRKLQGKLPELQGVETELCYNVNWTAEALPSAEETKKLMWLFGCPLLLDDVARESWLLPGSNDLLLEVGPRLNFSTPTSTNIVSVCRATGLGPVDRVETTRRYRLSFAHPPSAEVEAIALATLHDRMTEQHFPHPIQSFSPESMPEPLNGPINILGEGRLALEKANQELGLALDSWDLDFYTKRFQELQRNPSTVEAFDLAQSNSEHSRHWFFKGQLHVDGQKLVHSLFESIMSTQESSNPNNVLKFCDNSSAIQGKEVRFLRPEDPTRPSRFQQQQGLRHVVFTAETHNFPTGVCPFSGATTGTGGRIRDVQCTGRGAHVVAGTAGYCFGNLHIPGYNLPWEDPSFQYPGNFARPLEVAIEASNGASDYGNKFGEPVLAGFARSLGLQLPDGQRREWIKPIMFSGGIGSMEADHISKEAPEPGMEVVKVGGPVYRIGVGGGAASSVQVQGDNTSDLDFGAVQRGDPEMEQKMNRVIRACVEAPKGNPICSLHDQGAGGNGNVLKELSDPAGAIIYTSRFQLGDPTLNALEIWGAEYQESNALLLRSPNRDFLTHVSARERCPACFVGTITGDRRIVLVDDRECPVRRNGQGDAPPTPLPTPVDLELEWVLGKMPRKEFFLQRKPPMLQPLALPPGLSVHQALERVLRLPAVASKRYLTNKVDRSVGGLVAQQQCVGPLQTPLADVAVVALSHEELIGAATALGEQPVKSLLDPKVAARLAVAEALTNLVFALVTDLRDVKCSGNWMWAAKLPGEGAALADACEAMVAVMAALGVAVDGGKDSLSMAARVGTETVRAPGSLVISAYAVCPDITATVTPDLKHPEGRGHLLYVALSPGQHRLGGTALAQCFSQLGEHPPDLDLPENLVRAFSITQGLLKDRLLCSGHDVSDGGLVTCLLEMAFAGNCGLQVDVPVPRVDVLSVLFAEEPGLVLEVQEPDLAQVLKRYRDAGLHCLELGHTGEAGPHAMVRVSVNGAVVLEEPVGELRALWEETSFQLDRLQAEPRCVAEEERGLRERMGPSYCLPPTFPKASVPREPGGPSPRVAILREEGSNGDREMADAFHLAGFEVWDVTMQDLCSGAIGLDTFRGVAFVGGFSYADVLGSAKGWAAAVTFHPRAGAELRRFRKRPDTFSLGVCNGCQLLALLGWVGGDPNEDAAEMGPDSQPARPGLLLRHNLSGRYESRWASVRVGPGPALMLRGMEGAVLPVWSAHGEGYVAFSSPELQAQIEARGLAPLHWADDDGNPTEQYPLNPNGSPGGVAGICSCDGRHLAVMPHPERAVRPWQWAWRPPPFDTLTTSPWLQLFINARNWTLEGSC
Sequence of UniProt Q8WXF1 (Q8WXF1 whole entry, looked up): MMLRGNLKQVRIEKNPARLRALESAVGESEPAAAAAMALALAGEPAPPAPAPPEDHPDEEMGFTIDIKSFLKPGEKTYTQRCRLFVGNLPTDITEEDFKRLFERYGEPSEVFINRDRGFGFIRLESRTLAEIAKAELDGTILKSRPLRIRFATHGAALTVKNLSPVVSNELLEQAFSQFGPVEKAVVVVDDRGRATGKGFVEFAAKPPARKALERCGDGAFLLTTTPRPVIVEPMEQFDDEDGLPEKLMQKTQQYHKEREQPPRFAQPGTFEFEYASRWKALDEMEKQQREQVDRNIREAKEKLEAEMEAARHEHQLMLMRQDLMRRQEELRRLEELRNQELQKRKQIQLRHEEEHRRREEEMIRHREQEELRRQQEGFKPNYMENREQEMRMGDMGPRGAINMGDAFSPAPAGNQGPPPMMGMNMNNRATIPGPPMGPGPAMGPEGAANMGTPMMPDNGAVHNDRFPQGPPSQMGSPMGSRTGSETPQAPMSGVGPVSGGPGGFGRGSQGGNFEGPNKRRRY
Sequence of UniProt Q13356 (Q13356 whole entry, looked up): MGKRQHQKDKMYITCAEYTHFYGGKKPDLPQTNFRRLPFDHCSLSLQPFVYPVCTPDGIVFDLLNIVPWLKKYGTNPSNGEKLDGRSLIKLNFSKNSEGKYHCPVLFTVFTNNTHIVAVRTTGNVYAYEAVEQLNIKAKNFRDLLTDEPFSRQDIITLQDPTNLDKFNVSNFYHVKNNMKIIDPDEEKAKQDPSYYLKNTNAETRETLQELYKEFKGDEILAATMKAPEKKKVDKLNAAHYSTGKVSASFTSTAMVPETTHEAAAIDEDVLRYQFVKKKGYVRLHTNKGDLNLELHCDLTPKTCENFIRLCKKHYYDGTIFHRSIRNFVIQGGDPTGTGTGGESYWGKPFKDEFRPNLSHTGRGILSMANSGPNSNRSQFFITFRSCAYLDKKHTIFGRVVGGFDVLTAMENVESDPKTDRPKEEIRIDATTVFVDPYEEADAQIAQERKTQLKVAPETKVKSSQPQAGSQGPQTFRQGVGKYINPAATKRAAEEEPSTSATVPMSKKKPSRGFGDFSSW
Sequence of UniProt Q8NCC3 (Q8NCC3 whole entry, looked up): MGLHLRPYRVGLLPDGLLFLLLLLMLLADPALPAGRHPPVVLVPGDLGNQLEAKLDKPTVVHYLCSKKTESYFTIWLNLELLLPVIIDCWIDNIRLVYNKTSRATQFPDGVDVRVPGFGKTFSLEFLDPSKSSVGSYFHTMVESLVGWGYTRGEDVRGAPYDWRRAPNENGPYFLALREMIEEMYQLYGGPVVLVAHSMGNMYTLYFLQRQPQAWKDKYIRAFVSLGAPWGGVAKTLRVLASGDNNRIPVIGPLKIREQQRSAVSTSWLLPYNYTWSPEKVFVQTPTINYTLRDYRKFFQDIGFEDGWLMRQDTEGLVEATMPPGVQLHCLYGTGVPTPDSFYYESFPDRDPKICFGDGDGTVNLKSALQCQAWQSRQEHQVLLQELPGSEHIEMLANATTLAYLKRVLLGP
Sequence of UniProt O43741 (O43741 whole entry, looked up): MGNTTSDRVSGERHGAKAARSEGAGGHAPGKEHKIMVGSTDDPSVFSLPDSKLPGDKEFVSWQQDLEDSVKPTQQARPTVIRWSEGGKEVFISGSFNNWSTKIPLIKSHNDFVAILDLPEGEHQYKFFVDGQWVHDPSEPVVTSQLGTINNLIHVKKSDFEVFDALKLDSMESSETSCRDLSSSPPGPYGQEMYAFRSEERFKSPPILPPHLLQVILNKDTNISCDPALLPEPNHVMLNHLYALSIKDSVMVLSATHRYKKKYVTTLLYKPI
Sequence of UniProt P50897 (P50897 whole entry, looked up): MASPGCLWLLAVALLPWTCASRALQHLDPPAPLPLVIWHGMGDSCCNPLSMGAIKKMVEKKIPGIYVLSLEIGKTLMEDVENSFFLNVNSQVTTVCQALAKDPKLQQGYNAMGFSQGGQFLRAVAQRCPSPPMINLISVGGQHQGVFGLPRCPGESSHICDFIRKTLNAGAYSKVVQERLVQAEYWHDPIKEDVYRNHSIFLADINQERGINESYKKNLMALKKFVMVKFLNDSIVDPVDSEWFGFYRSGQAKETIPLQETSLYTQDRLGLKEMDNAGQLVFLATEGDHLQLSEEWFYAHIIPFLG
Sequence of UniProt P0CAP2 (P0CAP2 whole entry, looked up): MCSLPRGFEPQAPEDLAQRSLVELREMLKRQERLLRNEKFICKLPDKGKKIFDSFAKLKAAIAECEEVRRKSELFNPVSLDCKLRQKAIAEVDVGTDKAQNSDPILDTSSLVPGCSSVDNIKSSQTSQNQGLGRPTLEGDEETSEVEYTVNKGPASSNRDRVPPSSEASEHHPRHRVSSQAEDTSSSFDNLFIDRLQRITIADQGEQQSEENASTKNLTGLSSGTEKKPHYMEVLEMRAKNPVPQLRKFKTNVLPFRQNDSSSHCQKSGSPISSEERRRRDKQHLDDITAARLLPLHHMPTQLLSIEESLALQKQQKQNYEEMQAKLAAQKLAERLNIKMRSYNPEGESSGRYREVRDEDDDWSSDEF
Sequence of UniProt Q15365 (Q15365 whole entry, looked up): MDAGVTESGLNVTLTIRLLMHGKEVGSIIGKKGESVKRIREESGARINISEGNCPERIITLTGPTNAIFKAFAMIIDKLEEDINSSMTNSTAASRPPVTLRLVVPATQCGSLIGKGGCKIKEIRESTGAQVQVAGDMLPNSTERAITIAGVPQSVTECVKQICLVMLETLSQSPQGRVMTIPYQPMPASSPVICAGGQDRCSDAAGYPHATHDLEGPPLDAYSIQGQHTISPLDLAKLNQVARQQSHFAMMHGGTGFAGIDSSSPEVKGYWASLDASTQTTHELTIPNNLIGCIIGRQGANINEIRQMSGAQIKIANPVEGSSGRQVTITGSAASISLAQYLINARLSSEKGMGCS

Row | Target | log2 fold change [1] | log2 fold change [2] | log2 fold change [3] | log2 fold change [4] | log2 fold change [5] | log2 fold change [6] | log2 fold change [7] | log2 fold change [8] | log2 fold change [9] | log2 fold change [10]
1 | PPID (UniProt Q08752) | -0.141 | -0.057 | -0.013 | 0.103 | -0.152 | -0.238 | 0.053 | 0.105 | -0.006 | 0.022
2 | PFAS (UniProt O15067) | -0.055 | 0.065 | -0.217 | -0.003 | 0.02 | 0.131 | -0.055 | -0.02 | 0.039 | 0.17
3 | PRKAG1 isoform 3 (UniProt P54619) | 0.042 | -0.019 | -0.266 (active) | 0.001 | -0.011 | -0.067 | -0.025 | 0.015 | 0.079 | 0.013
4 | PPT1 (UniProt P50897) | 0.041 | 0.049 | 0.008 | -0.072 | 0.039 | -0.406 (active) | 0.048 | -0.036 | 0.018 | -0.06
5 | PTPA (UniProt Q15257) | 0.016 | -0.027 | -0.003 | -0.02 | -0.022 | -0.01 | -0.028 | -0.044 | 0.016 | -0.011
6 | PMPCB (UniProt O75439) | 0.035 | 0.008 | 0.01 | 0.064 | -0.108 | 0.04 | 0.012 | -0.022 | 0 | 0.015
7 | PSMC2 (UniProt P35998) | -0.024 | -0.009 | 0.079 | 0.046 | 0.011 | 0.053 | -0.183 | 0.033 | 0.039 | -0.039
8 | PARL (UniProt Q9H300) | 0.019 | 0.007 | 0.003 | -0.022 | -0.003 | -0.233 (active) | 0.005 | -0.006 | 0.059 | 0.017
9 | PBK (UniProt Q96KB5) | -0.142 | -0.059 | 0 | 0.111 | -0.144 | -0.286 | 0.06 | 0.071 | -0.011 | -0.08
10 | PKN1 isoform 2 (UniProt Q16512) | -0.014 | -0.018 | -1.2 (active) | 0.006 | -0.09 | -0.038 | 0.002 | 0.057 | -0.002 | 0.047
11 | PRPF38A (UniProt Q8NAV1) | 0.011 | -0.051 | -0.237 (active) | 0.03 | 0.012 | -0.029 | 0.005 | 0.027 | 0.045 | -0.014
12 | PPIL2 (UniProt Q13356) | -0.097 | -0.048 | -0.077 | 0 | -0.081 | -0.044 | 0.096 | -0.063 | -0.043 | 0.062
13 | PSMA3 (UniProt P25788) | -0.027 | -0.013 | 0.008 | 0.037 | 0.071 | 0.102 | -0.065 | -0.033 | -0.02 | -0.014
14 | PTGES3 (UniProt Q15185) | 0.04 | 0 | -0.01 | 0.017 | -0.103 | -0.247 | -0.079 | -0.081 | 0.008 | -0.202
15 | PRKAB2 (UniProt O43741) | 0.003 | 0.054 | -0.115 | 0.223 | -0.117 | -0.028 | -0.175 | -0.065 | 0.032 | -0.053
16 | POLR3B (UniProt Q9NW08) | -0.121 | -0.048 | 0.044 | 0.052 | -0.116 | -0.183 | 0.055 | 0.115 | -0.035 | 0.297 (active)
17 | PRMT3 (UniProt O60678) | 0 | -0.102 | -0.023 | -0.028 | -0.167 | -0.189 | 0.028 | 0.003 | 0.013 | 0.079
18 | PPP2R5C isoform 5 (UniProt Q13362) | -0.023 | 0.041 | -0.059 | -0.044 | -0.072 | -0.061 | 0.031 | 0.011 | 0.005 | -0.018
19 | PSMD9 (UniProt O00233) | 0.033 | -0.005 | -0.003 | -0.029 | 0.003 | 0.069 | -0.015 | -0.039 | 0.017 | -0.004
20 | PGGHG (UniProt Q32M88) | 0.018 | 0.045 | -0.013 | 0.136 | 0.05 | 0.044 | 0.008 | -0.054 | -0.124 | -0.027
21 | PAK4 (UniProt O96013) | 0.038 | -0.032 | 0.173 | -0.084 | 0 | 0.015 | 0.07 | 0.016 | -0.052 | 0.049
22 | POLR2M (UniProt P0CAP2) | -0.022 | -0.017 | 0.067 | 0.016 | 0.001 | 0.059 | 0.058 | -0.02 | 0.067 | 0
23 | PIP4P2 (UniProt Q8N4L2) | -0.027 | 0 | -0.028 | 0.005 | 0.142 | -0.624 (active) | 0.011 | 0.012 | 0.028 | 0.033
24 | PELO (UniProt Q9BRX2) | -0.073 | 0.071 | -0.106 | 0.122 | -0.128 | -0.361 (active) | 0.058 | 0.201 | 0.019 | 0.088
25 | PLA2G15 (UniProt Q8NCC3) | 0.071 | -0.012 | -0.018 | -0.057 | -0.004 | -0.024 | 0.113 | 0.006 | -0.031 | -0.141
26 | POLR3D (UniProt P05423) | -0.017 | 0.766 | 0.022 | 0.043 | -0.1 | -0.158 | -0.002 | 0.109 | 0.012 | 0.009
27 | POMP (UniProt Q9Y244) | 0.029 | -0.002 | -0.002 | -0.022 | -0.033 | 0.009 | -0.002 | -0.023 | 0.076 | -0.053
28 | PEX16 isoform 2 (UniProt Q9Y5Y5) | -0.068 | -0.059 | -0.025 | -0.104 | -0.067 | -0.407 (active) | 0.033 | -0.052 | 0.03 | 0.136
29 | PSPC1 (UniProt Q8WXF1) | -0.097 | 0.002 | -0.201 | -0.012 | -0.024 | -0.18 | 0.048 | -0.02 | -0.042 | 0.15
30 | PCBP1 (UniProt Q15365) | 0 | -0.017 | -0.005 | 0.058 | -0.058 | -0.118 | -0.006 | -0.003 | 0.023 | 0.039
